Compound activity deposited in PubChem by several laboratories.
SRC1 inh: inhibits human SRC1 coactivator | AID 588354 | 360,000 tested, 0.12% active | inhibition, % at 3.6 µM | HEK293 GAL4-SRC1 luciferase reporter, luminescence;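 active = inhibition above the campaign mean plus 3 SD, with each screening campaign given its own cutoff, cut at about 60% in these data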;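 also: 0% = DMSO treated cells and 100% = gossypol at 36 µM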
NCOA3 inh: inhibitors of human steroid receptor coactivator 3 (SRC3). Q9Y6Q9. HEK293 GAL4-SRC3 luciferase reporter, luminescence. inhibition, % at 3.6 µM. 360,000 tested, 0.17% active. AID 588352;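 active = inhibition above a per-campaign cutoff, the mean of all compounds plus 3 SD, cut at about 60% in these data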;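 also: 0% = DMSO-treated cells and 100% = gossypol-treated cells at 36 µM; higher means less SRC3-driven luciferase light from the GAL4 reporter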
SRC2 inh: human SRC2 (NCOA2) inhibition; 370,000 tested, 0.17% active; inhibition, % at 9 µM; HEK293 GAL4-SRC2 luciferase reporter, luminescence; Q15596;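 active = inhibition above the mean inhibition of all tested compounds plus 3 SD, set per campaign, cut at about 52% in these data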;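 also: 0% = DMSO treated cells and 100% = cells given Gossypol at 36 µM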
Gli-Sufu antag: Gli-Sufu pathway antagonism; Sufu-KO-LIGHT fibroblasts, Gli luciferase reporter luminescence; inhibition, % at 5 µM; 340,000 tested, 0.74% active;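 active = inhibition above about 55%, limit read from the data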;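 also: 0% = DMSO-treated cells and 100% = wells with medium but no cells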
NR5A2 inv ag: suppresses constitutive activity of human LRH-1. inhibition, % at 3.6 µM. AID 602396. 360,000 tested, 0.13% active. HEK293T StAR-luciferase reporter, LRH-1 transfected, 24 h;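 active = inhibition above the mean inhibition of all tested compounds plus 3 SD, cut at about 73% in these data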;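 also: 0% = DMSO wells and 100% = reporter-only cells lacking LRH-1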
Gli-Sufu confirm: confirmation of Gli-SUFU pathway antagonists; shares compounds with Gli-Sufu antag; Sufu-KO-LIGHT cells, Gli luciferase reporter, luminescence; inhibition, % at 5 µM; 2,500 tested, 40% active;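 active = mean inhibition at 5 µM reaching about 45%, limit read from the data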;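 also: plate controls were DMSO-treated cells for no effect and wells lacking cells for full effect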
SufuKO cytotox: cytotoxic in Gli-SUFU antagonist counter-screen. AID 651994. 2,500 tested, 32% active. shares compounds with Gli-Sufu antag. cytotoxicity, % at 5 µM. Sufu-KO-LIGHT cells cytotoxicity, ATP luminescence;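 active = mean cytotoxicity at 5 µM above about 25%, limit read from the data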;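 also: cells exposed to compound overnight for roughly 16 to 18 hours; plate controls were DMSO wells with cells for no effect and medium without cells for full effect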
Wnt3a counter: inhibits Wnt3a reporter, counter-screen for Gli-SUFU antagonists | shares compounds with Gli-Sufu antag | Wnt-LIGHT cells, Wnt3a-driven luciferase reporter, luminescence | inhibition, % at 6.25 µM | 2,500 tested, 20% active;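 active = mean inhibition above about 25%, limit read from the data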
* hit, by the source's call; . = no result shown. Rows were chosen to be rich in hits. Some 0.83% of all compounds tested hit in one or more screens of this group.

SMILES	SRC1 inh	NCOA3 inh	SRC2 inh	Gli-Sufu antag	NR5A2 inv ag	Gli-Sufu confirm	SufuKO cytotox	Wnt3a counter
Cc1ccc(OCCN2CCN(c3ncnc4sc(C)c(C)c34)CC2)cc1	14	33	31	73*	54	73*	31*	15
COc1ccc(-c2[nH]ncc2-c2ccc(Cl)cc2)c(O)c1	5	-10	2	0	5	.	.	.
C#CCN1CC(N(C)CCOC(=O)c2cc3ccccc3[nH]2)CS1(=O)=O (stereo not drawn)	.	.	14	.	.	.	.	.
Cc1ccc(S(=O)(=O)N2CCN(C(=O)C3CCCO3)CC2)cc1C (stereo not drawn)	15	-2	-15	3	6	.	.	.
CN[C@H]1C[C@H]2c3[nH]c4cccc(-c5cccc(F)c5)c4c3CCN2C(=O)[C@H]1[C@H](C)O	.	.	22	.	.	.	.	.
CCCCOC(=O)/C=C/c1ccc(OC(=O)OC)c(OC(=O)OC)c1	-32	-59	14	62*	-104	46*	11	37*
O=C(Nc1ccc(C(=O)NC2CCCCC2)cc1)c1cccnc1	-14	-10	-9	55*	7	31	3	-7
CCNC(=S)N(CCN(C)C)Cc1cc2cc(OCC)ccc2[nH]c1=O	-21	13	-5	60*	-29	23	12	-8
CC(C)(C)OC(=O)NCCCc1ccc2c(c1)[C@]1(CCC[C@@H](OCc3ccccc3)[C@@H]1NC(=O)CCc1ccccc1)C(=O)N2Cc1ccccc1	.	.	21	.	.	.	.	.
Cn1nc(C(C)(C)C)cc1C(=O)NCc1cc(F)cc2c1OCOC2	-1	26	27	58*	38	70*	26*	37*
CC[C@@H](CCCCCC#N)CCC(=O)N(c1ccccc1)c1ccccc1	.	.	2	.	.	.	.	.
CCCCOC(=O)NC1CCc2cc(OC)c(OC)c(OC)c2-c2ccc(SC)c(=O)cc21 (stereo not drawn)	-4	13	9	64*	28	54*	64*	0
CCN1C(=NCCOC)N[C@@H](c2cccc(C(F)(F)F)c2)C(C(=O)OC)=C1C	-4	1	16	14	-1	.	.	.
COc1ccc(-c2cc(C)no2)cc1S(=O)(=O)NCC(C)c1ccccc1 (stereo not drawn)	9	-1	-1	76*	7	27	7	-39
Cc1ccc(NC(=O)C2CCN(S(=O)(=O)c3ccc(N4CCCC4=O)cc3)CC2)cc1Cl	-1	6	38	81*	24	84*	41*	8
c1ccc(CC2CCN(c3nnnn3-c3ccccc3)CC2)cc1	-7	7	3	1	21	.	.	.
COC(=O)c1cc(-c2cc(F)cc(OC)c2)c(=O)n2c1CCC2	.	.	7	.	.	.	.	.
CCOC(=O)c1cc2sccc2n1CC(=O)OC(C)C	0	11	1	6	28	.	.	.
CC1=C2NC(N)=[N+](CC3CC3)C(Cc3ccccc3)[C@@H]2n2c(=O)n(-c3ccccc3)c(=O)n2C1 (stereo partly drawn)	.	.	19	.	.	.	.	.
Cc1ccc(-c2nc(-c3ccccn3)no2)cc1	51	57	75*	75*	43	.	.	.
CCc1[nH]c(=O)c(C#N)c2c1CCCC2	-12	-5	-16	51	2	17	4	3
Cc1ccccc1C(=O)N(C)[C@H]1C[C@H]2c3[nH]c4c(-c5ccc6c(c5)OCO6)cccc4c3CCN2C[C@H]1[C@H](C)O	.	.	1	.	.	.	.	.
O=C(C1CC1)N1CCc2cc(Br)c(S(=O)(=O)NCCCN3CCCCC3)cc21	.	.	-23	.	.	.	.	.
CCC(=O)NC(c1ccccc1OC)c1ccc2cccnc2c1O (stereo not drawn)	23	37	.	49	32	.	.	.
CCOc1ccc(C(=O)Cc2ccccc2)cc1	-54	-46	-52	-28	-57	.	.	.
SMILES	SRC1 inh	NCOA3 inh	SRC2 inh	Gli-Sufu antag	NR5A2 inv ag	Gli-Sufu confirm	SufuKO cytotox	Wnt3a counter
O=C(O)CC1SC(=Nc2ccccc2)N(c2ccccc2)C1=O (stereo not drawn)	-8	6	-17	4	-2	.	.	.
CN(CC#CC1=CCCCC1)/C(N)=N/C(=O)OCc1ccccc1	.	.	10	.	.	.	.	.
CCn1c(SCC(=O)c2ccc(-c3ccccc3)cc2)nnc1-c1ccc(C(C)(C)C)cc1	.	.	39	.	.	.	.	.
CCOc1ccc(-n2c(SCC(=O)Nc3ccc(S(=O)(=O)Nc4cc(C)nc(C)n4)cc3)nnc2-c2cccc(C)c2)cc1	.	.	-3	.	.	.	.	.
O=C(CC(Cc1ccccc1)C(=O)O)Nc1cccc(C(F)(F)F)c1 (stereo not drawn)	8	-3	0	54	4	13	11	-3
Cn1ncc(Cl)c1C(=O)N1CCN(C23CC4CC(CC(C4)C2)C3)CC1	-10	12	-4	99*	18	26	4	-14
Cc1ccccc1NC(=S)N(CCc1c(C)[nH]c2ccc(F)cc12)Cc1ccncc1	5	-5	-30	59*	26	18	26*	-28
COc1cc(OC)c(CN2CCC(Cc3ccccc3)CC2)cc1Br	4	4	5	53	9	23	21	-36
O=C(Nc1cc(N2CCCCC2)ncn1)c1ccccc1	-37	-35	-40	72*	-47	77*	5	-72
CC(C)NC(=O)c1ccccc1NC(=O)C1CCCO1 (stereo not drawn)	-1	22	5	59*	-2	13	8	-1
O=C(CCCc1nc(-c2ccccc2)no1)NC1CCCC1	-17	7	10	16	3	.	.	.
CCOC(=O)CC[C@H]1CC[C@]2(CCCN(C(=O)c3ccno3)C2)O1	.	.	14	.	.	.	.	.
CCOCCCn1c(SCc2nc3ccccc3s2)nc2ccccc2c1=O	-61	-57	-46	54	-25	30	16	-145
CCOc1ccccc1NC(=O)CCN1CCN(S(=O)(=O)c2ccc(Br)cc2)CC1	0	-7	-26	53	14	17	19	-74
CCCCC(=O)NC(c1cccc([N+](=O)[O-])c1)c1c(OC(C)=O)ccc2ccccc12 (stereo not drawn)	-1	-10	6	-1	10	.	.	.
CCN(C1CCCCC1)S(=O)(=O)c1ccc(S(=O)(=O)NCc2ccncc2)cc1	10	7	2	60*	22	50*	31*	55*
CC(=O)Nc1ccc(NC(=O)N2CCOCC2)cc1	-3	4	-15	.	-42	.	.	.
COCCCN1C(=O)[C@H](CC(=O)NCc2ccccc2)[C@]2(C(=O)OC)CCCCC=C12	.	.	2	.	.	.	.	.
